VDR inh = Inhibitors of the vitamin D receptor (VDR): qHTS. Potency, µM, usual class: inhibitors. VDR-SRC2-3 peptide fluorescence polarization, 2 h. AID 504847, 2011. actives 0.93% (n = 400,000)
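Signal is fluorescence polarization, reporting how far test compounds block the interaction of VDR with the SRC2-3 coregulator peptide after a 2 h room-temperature incubation.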
KAT2A inh = qHTS Assay for Inhibitors of GCN5L2; Histone acetyltransferase KAT2A (Homo sapiens), Q92830; actives 0.21% (n = 390,000); Potency, µM (top dose mostly 58.9 µM), usual class: inhibitors; GCN5L2 HAT assay, ThioGlo1 CoA-SH fluorescence
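ThioGlo1-coupled HAT assay: 20nM GCN5L2, 70uM acetyl-CoA, 75uM H3(1-25) peptide, pH 7.5. Fluorescence read at 340/540nm at start and after 20 min at room temperature.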
TRb-SRC2 inh = qHTS for Inhibitors of the Interaction of Thyroid Hormone Receptor and Steroid Receptor Coregulator 2. AID 1469, 2008. actives 0.065% (n = 280,000). TRbeta-SRC2 peptide binding, fluorescence polarization; receptor liganded with 1 µM T3. Potency, µM (titrated, usually from 106 µM), actives largely listed as inhibitors; further: nearly all actives have a fitted effect of over 50% in size
Target sequence (P10828 whole entry, looked up): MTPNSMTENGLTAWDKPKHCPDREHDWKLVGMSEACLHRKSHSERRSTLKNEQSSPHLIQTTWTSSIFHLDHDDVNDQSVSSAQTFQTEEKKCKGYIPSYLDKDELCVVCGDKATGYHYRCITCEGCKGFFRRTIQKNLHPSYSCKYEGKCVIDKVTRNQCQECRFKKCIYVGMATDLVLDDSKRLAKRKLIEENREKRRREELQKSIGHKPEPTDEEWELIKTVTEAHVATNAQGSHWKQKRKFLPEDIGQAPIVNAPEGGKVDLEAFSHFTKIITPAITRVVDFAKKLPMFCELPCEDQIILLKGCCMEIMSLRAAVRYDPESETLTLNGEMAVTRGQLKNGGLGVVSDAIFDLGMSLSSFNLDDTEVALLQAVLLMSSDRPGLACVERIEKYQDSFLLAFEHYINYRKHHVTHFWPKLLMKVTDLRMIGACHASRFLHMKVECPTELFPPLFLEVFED
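Fluorescence polarization of 20 nM Texas Red SRC2 peptide (20-aa NR interaction domain) bound to 0.6 uM human TRb ligand-binding domain, with 1 uM T3, after 5 hr at ambient temperature; inhibition seen as decreased polarization.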
RGS12 GoLoco inh = qHTS Assay for Inhibitors of RGS12 GoLoco Motif Activity (Red Fluorophore). AID 880, 2007. actives 0.44% (n = 230,000). Gai1:RGS12 GoLoco peptide FP, rhodamine, 10 min. Guanine nucleotide-binding protein G(i) subunit alpha-1 (Homo sapiens), P63096. Potency, µM (series often up to 61.6 µM), usual class: inhibitors; active means well fitted inhibition curve with a large enough effect, not every such curve was filed as active; inactive means no such curve, though single readings can be large or run the other way; further: nearly all actives have a fitted effect of over 30% in size
TR SRC2 fluor cs = Total Fluorescence Counterscreen for Inhibitors of the Interaction of Thyroid Hormone Receptor and Steroid Receptor Coregulator 2. TRb/SRC2 Texas Red total fluorescence interference. Potency, µM (top dose mostly 106 µM). actives 0.29% (n = 280,000); active means well fitted curve in either direction with a large enough effect; inconclusive means small, poorly fitted or top-dose-only effect
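Human TRβ ligand-binding domain (0.6 uM) and Texas Red SRC2 peptide (20 nM) in Tris buffer with 1 uM T3 and 5% DMSO were incubated with pinned compound for 5 hr at ambient temperature. Total fluorescence was computed as S + 2P (555/632 nm).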
Each line names hits and unclear results; the compound was inactive in the other large screens; ! = not confirmed by another sample; [ ] = remark or other dose. Rows were chosen to be rich in hits. Some 1.2% of all compounds tested hit in one or more screens of this group. Unless noted, the call rests on the fitted dose curve; in most records, active means well fitted curve in the direction sought with a large enough effect; inconclusive means small, poorly fitted or top-dose-only effect, or another doubt; inactive means no such curve, though single readings can be large; an effect the other way counts as inactive or inconclusive.

CC(=O)OC1C2CCC1C([N+]1(C)CCCCC1)CC2 (configuration not stated)	RGS12 GoLoco inh 14µM
CCOC(=O)c1c(N)sc(C(=O)OCCOC)c1C	VDR inh 79µM
CN(CCCN(Cc1ccc(Cl)cc1)c1ccc(Br)cn1)C(=S)NCCCc1cnc[nH]1	none (no result: KAT2A inh, TRb-SRC2 inh, RGS12 GoLoco inh, TR SRC2 fluor cs)
COC(=O)c1ccccc1NC(=O)c1nc(-c2ccc(Cl)cc2)n2c1CCCCC2	TR SRC2 fluor cs 20µM[quencher] (no result: RGS12 GoLoco inh)
NC1=N[C@H](c2ccc(Cl)cc2)N(c2ccc(S(=O)(=O)Nc3ncccn3)cc2)C(N)=N1	none (no result: VDR inh, KAT2A inh, TRb-SRC2 inh, TR SRC2 fluor cs)
CCC(NC(=O)Nc1ccc(O)cc1)(C(F)(F)F)C(F)(F)F	TRb-SRC2 inh inconclusive
COc1cc(OC)cc(-c2c(-c3cccs3)c3cc(Br)ccc3n2C)c1	none (no result: TRb-SRC2 inh, RGS12 GoLoco inh, TR SRC2 fluor cs)
N#C/C(=C\c1ccc(O)c(O)c1)C(=O)Nc1ccccc1	VDR inh 13µM!
S=c1[nH]nc(NCCCN2CCOCC2)s1	VDR inh 89µM, KAT2A inh inconclusive
O=c1o[nH]c(-c2ccccc2)c1-c1ccccc1	none (no result: KAT2A inh, TRb-SRC2 inh, RGS12 GoLoco inh, TR SRC2 fluor cs)
O=C(Nc1nc(=O)c2ccccc2s1)c1ccc(F)cc1	VDR inh 71µM
CCCOc1ccc(CSc2nnc(CCC)n2N)cc1	none
N#CC1=C(N)SC(N)=C(C#N)C1c1ccc([N+](=O)[O-])cc1	VDR inh 79µM
CCCCCOc1ccc(C2C(C(=O)c3ccc(C)o3)=C(O)C(=O)N2c2cc(C)on2)cc1 (configuration not stated)	VDR inh 71µM (no result: TRb-SRC2 inh, RGS12 GoLoco inh, TR SRC2 fluor cs)
O=C(Nc1ccc2nc(-c3ccco3)c(-c3ccco3)nc2c1)N1CCCC1	VDR inh 71µM (no result: KAT2A inh, TRb-SRC2 inh, RGS12 GoLoco inh, TR SRC2 fluor cs)
O=C(Nc1nc(=O)c2ccccc2s1)c1ccc(Cl)cc1	none
N#C/C(=C/c1ccc(O)c(O)c1)C(=O)OC/C=C/c1ccccc1	KAT2A inh 14µM
Cc1ccc(NC(=O)c2ccc(NC(=O)C3CCCC3)cc2)c(C)c1	none (no result: KAT2A inh, TRb-SRC2 inh, RGS12 GoLoco inh, TR SRC2 fluor cs)
Cc1cc(/C=N/Nc2ccc([N+](=O)[O-])cn2)c(C)n1-c1ccc(C(=O)O)cc1	KAT2A inh inconclusive
O[C@@H](c1cc([C@@]23C[C@H]4CC[C@@H]2C[C@H](C4)C3)nc2c(Cl)cc(Cl)cc12)C1CCCCN1 (some centres not stated)	none (no result: VDR inh, KAT2A inh, TRb-SRC2 inh, TR SRC2 fluor cs)
COC(=O)c1cc(-c2ccc(C)o2)nc2ccccc12	VDR inh 79µM, KAT2A inh inconclusive
Cn1c(-c2ccsc2)c(-c2cccs2)c2cc(Br)ccc21	KAT2A inh 20µM (no result: TRb-SRC2 inh, RGS12 GoLoco inh, TR SRC2 fluor cs)
O=C(CC1SC(=O)N(c2ccccc2)C1=O)Nc1ccc(Cl)cc1 (configuration not stated)	VDR inh 40µM
N#Cc1nc(N)nc(N2CCCCC2)n1	none (no result: KAT2A inh, TRb-SRC2 inh, RGS12 GoLoco inh, TR SRC2 fluor cs)
COc1oc(=O)c2cc(N)ccc2c1Cl	VDR inh inconclusive (no result: RGS12 GoLoco inh)
C=CCOC(=O)c1[nH]c2c(c1C)C(=O)CC(c1ccco1)C2 (configuration not stated)	VDR inh 79µM
NC(=O)N1c2ccccc2CC(=O)c2ccccc21	VDR inh 50µM!
Clc1ccc(Nc2nc(NCc3ccco3)nc3nccnc23)cc1	none (no result: KAT2A inh, TRb-SRC2 inh, RGS12 GoLoco inh, TR SRC2 fluor cs)
CN(C)c1ccc(/C=C(/C(=O)c2ccc(Cl)cc2Cl)n2cncn2)cc1	TR SRC2 fluor cs 31623µM[quencher]
O=C(Nc1ccc2c(c1)Cc1ccccc1-2)[C@@H]1[C@H](C(=O)O)[C@]2(Cl)C(Cl)=C(Cl)[C@@]1(Cl)C2(Cl)Cl	none (no result: VDR inh, KAT2A inh, TRb-SRC2 inh, TR SRC2 fluor cs)
O=C(OCn1cncn1)c1ccc(Cl)cc1Cl	none
CC1(C)CC(=O)C2=C(C1)OC(N)=C(C#N)C2C#Cc1ccccc1 (configuration not stated)	VDR inh 45µM
CCC(=O)Nc1cccc(C(=O)/C=C/c2ccccc2)c1	VDR inh 50µM
CC(C)C[C@H](NC(=O)CNC(=O)[C@H](C)NC(=O)[C@H](CC(C)C)NC(=O)[C@H](CCCNC(=N)N)NC(=O)[C@H](Cc1cnc[nH]1)NC(=O)[C@@H](NC(=O)[C@@H](NC(=O)[C@@H]1CSSC[C@H](NC(=O)[C@@H](N)CO)C(=O)N[C@@H](CC(N)=O)C(=O)N[C@@H]([C@@H](C)O)C(=O)N[C@@H](C)C(=O)N[C@@H]([C@@H](C)O)C(=O)N1)C(C)C)[C@@H](C)O)C(=O)N[C@@H](CC(C)C)C(=O)N[C@@H](CO)C(=O)N[C@@H](CCCNC(=N)N)C(=O)N[C@@H](CO)C(=O)NCC(=O)NCC(=O)N[C@H](C(=O)N[C@H](C(=O)N[C@@H](CCCCN)C(=O)N[C@@H](CC(=O)O)C(=O)N[C@@H](CC(N)=O)C(=O)N[C@@H](Cc1ccccc1)C(=O)N[C@H](C(=O)N1CCC[C@H]1C(=O)N[C@H](C(=O)N[C@@H](CC(N)=O)C(=O)N[C@H](C(=O)NCC(=O)N[C@@H](CO)C(=O)N[C@@H](CCCCN)C(=O)N[C@@H](C)C(=O)N[C@@H](Cc1ccccc1)C(N)=O)C(C)C)[C@@H](C)O)C(C)C)C(C)C)C(C)C	none (no result: RGS12 GoLoco inh)
O=C(/C=C/c1ccccc1)c1ccc(O)cc1	VDR inh 45µM
CC1(C)C(=O)N(Br)C(=O)N1Cl	none (no result: VDR inh, KAT2A inh, RGS12 GoLoco inh)
CCOC(=O)/C(C#N)=C\c1ccc(N2CCN(C/C=C/c3ccccc3)CC2)cc1	none
O=C(C=Cc1ccccc1)c1ccc([N+](=O)[O-])cc1	VDR inh 10µM (no result: KAT2A inh, TRb-SRC2 inh, RGS12 GoLoco inh, TR SRC2 fluor cs)
O=C1C=C(Nc2ccccc2O)c2ccccc2C1=O	TRb-SRC2 inh inconclusive
CCOC(=O)c1sc(N)c(C(=O)OCC)c1C	none
O=C1C=C(NCc2ccccc2)c2ccccc2C1=O	VDR inh 2µM, TRb-SRC2 inh inconclusive
Cc1cc(C(=O)CCl)c(C)n1CCc1ccc(Cl)cc1	VDR inh 18µM
